Source: PubChem BioAssay
Active and inactive are the calls of the source.

How the values were obtained:
[1] = E. coli DRC41 culture turbidity changes, primary screen, E. coli filamentation inducer project, strain DRC41, OD650, 48 h (AID 1152);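 note: E. coli MC1000 strain DRC41 lacking acrAB efflux pump and sulA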; conditions: E. coli DRC41 (acrAB sulA), higher = more signal, called active from +8 up or from −8 down
[2] = small-molecule binders of probe aLefty1, primary screen, biochemical, small-molecule microarray, 635/667 nm fluorescence (AID 1153); conditions: higher = more signal;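 note: score merges spot fluorescence with signal-to-noise ratio from the scanned slide images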
[3] = PSAC antagonists in infected red cells, primary screen, cell-based, P. falciparum Indochina, OD700, 1 h (AID 1154); conditions: P. falciparum Indochina infected RBC osmotic lysis, higher = more signal, called active from +8 up or from −8 down
[4] = PSAC antagonists in infected red cells, primary screen, cell-based, P. falciparum Indochina, OD700, 2 h (AID 1155);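 note: lysis reports solute entry through the parasite surface anion channel PSAC; channel blockers reduce lysis of infected cells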; conditions: P. falciparum Indochina infected erythrocytes, osmotic lysis OD700; higher = more signal, called active from +8 up or from −8 down
[5] = osmotic lysis modulators in infected erythrocytes, primary screen, PSAC antagonist project, cell-based, P. falciparum Indochina, OD700, 3 h (AID 1156); conditions: higher = more signal, called active from +8 up or from −8 down
[6] = PSAC antagonists in infected red cells, primary screen, cell-based, P. falciparum Indochina, OD700, 18 h (AID 1157); conditions: P. falciparum Indochina infected erythrocytes, osmotic lysis OD700, 18 h; higher = more signal, called active from +8 up or from −8 down
[7] = modulators of S6 phosphorylation in cells, primary screen, cell-based, A549, cytoblot, luminescence, serum-stimulated (AID 1158); conditions: A549 phospho-S6 cytoblot, 5 h, higher = more signal;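 note: serum-stimulated A549 lung adenocarcinoma cells; signal is phosphorylated S6 detected by cytoblot immunostaining with HRP secondary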
[8] = target: NADPH oxidase 2 (Homo sapiens) (UniProt P04839); experiment: NOX2-dependent H2O2 signal modulators, primary screen, NOX inhibitor project, cell-based, HEK293-NOX2, PMA-stimulated, Amplex Red fluorescence (AID 1159); conditions: 45 min, higher = more signal, called active from +8 up or from −8 down; note: test concentration not given here
[9] = target: NADPH oxidase 4 (Homo sapiens) (UniProt Q9NPH5); experiment: NOX4-dependent H2O2 signal modulators, primary screen, NOX inhibitor project, cell-based, HEK293-NOX4, tetracycline-induced, Amplex Red fluorescence (AID 1160); conditions: 45 min, higher = more signal, called active from +8 up or from −8 down
[10] = target: NADPH oxidase 5 (Homo sapiens) (UniProt Q96PH1); experiment: NOX5-dependent H2O2 signal modulators, primary screen, NOX inhibitor project, cell-based, HEK293-NOX5, Amplex Red fluorescence (AID 1161); conditions: HEK293-NOX5, ionomycin, 45 min, higher = more signal
[11] = A549 cell viability effects, profiling panel, calcein-AM fluorescence, 48 h, basal (AID 1162); conditions: higher = more signal; note: test concentration not given here
[12] = adipocyte viability effects, profiling panel, cell-based, 3T3-L1 adipocytes, calcein-AM fluorescence, 48 h, basal (AID 1163); conditions: 3T3-L1 adipocytes viability, higher = more signal; note: test concentration not given here
[13] = HepG2 cell viability effects, profiling panel, calcein-AM fluorescence, 48 h, basal (AID 1164); conditions: higher = more signal; note: test concentration not given here
[14] = MM1S cell viability effects, profiling panel, calcein-AM fluorescence, 48 h, basal (AID 1165); conditions: higher = more signal;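 note: viability of MM1S multiple myeloma cells under basal unstimulated conditions; test concentration not given here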
[15] = basal RPMI8226 viability, no added stimulus, profiling panel, cell-based, calcein-AM fluorescence, 48 h, PK04 Diversity Set (AID 1166); conditions: RPMI8226 myeloma viability, higher = more signal;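 note: cells grown under basal conditions without added stimulus; test concentration not given here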
[16] = basal HepG2 mitochondrial membrane potential changes, profiling panel, cell-based, JC-1 fluorescence, 24 h, 100 nL compound (AID 1167); conditions: higher = more signal; note: test concentration not given here
[17] = basal 3T3-L1 adipocyte mitochondrial potential changes, profiling panel, cell-based, JC-1 fluorescence, 3T3-L1 adipocytes, 24 h, 100 nL compound (AID 1168); conditions: JC-1 mitochondrial fluorescence, higher = more signal, called active from +8 up or from −8 down; note: test concentration not given here
[18] = basal RPMI8226 mitochondrial membrane potential changes, profiling panel, cell-based, JC-1 fluorescence, 24 h, 100 nL compound (AID 1169); conditions: RPMI8226 myeloma, JC-1 mitochondrial potential fluorescence, higher = more signal; note: test concentration not given here
[19] = basal MM1S mitochondrial membrane potential changes, profiling panel, cell-based, JC-1 fluorescence, 24 h, 100 nL compound (AID 1170); conditions: higher = more signal; note: test concentration not given here
[20] = A549 lung cancer cell viability effects, profiling panel, resazurin fluorescence, 24 h, PK04 Diversity Set (AID 1171); conditions: higher = more signal, called active from +8 up or from −8 down; note: test concentration not given here

Chain of NADPH oxidase 5 (Homo sapiens) (Q96PH1 whole entry, looked up): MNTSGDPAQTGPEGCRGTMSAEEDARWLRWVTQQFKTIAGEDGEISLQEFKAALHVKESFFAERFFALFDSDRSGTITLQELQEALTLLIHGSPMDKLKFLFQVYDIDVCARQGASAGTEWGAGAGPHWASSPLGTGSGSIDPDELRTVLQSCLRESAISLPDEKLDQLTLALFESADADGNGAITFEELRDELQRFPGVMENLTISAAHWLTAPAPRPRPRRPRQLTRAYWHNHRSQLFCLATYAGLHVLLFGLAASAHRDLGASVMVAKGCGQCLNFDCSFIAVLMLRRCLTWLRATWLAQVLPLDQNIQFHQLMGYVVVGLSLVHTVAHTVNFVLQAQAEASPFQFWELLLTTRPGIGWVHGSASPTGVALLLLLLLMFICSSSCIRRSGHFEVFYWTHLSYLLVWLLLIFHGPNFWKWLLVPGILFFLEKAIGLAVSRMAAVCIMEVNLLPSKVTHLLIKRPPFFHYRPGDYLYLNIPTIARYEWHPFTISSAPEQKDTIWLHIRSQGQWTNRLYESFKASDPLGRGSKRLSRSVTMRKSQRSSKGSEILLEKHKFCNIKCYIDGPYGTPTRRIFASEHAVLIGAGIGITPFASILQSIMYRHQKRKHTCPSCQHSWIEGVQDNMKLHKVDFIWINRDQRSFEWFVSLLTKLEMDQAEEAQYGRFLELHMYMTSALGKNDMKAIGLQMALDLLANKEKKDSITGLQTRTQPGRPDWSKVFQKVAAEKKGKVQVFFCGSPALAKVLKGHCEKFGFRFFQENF
Chain of NADPH oxidase 4 (Homo sapiens) (Q9NPH5 whole entry, looked up): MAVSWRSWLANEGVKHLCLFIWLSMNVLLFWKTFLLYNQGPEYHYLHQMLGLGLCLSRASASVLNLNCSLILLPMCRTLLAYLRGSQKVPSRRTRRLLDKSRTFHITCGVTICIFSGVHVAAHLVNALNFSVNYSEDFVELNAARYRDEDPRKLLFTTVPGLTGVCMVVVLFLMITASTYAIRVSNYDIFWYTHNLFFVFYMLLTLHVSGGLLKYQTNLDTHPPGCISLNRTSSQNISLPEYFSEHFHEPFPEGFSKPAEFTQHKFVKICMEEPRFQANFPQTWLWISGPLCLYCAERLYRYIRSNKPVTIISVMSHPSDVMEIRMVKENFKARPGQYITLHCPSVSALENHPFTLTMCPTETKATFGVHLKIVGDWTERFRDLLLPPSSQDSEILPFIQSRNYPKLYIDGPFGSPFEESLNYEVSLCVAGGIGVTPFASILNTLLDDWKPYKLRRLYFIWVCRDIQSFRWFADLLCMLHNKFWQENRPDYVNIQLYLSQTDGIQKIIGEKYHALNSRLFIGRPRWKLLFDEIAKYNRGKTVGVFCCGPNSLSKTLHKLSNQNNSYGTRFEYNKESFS
Chain of NADPH oxidase 2 (Homo sapiens) (P04839 whole entry, looked up): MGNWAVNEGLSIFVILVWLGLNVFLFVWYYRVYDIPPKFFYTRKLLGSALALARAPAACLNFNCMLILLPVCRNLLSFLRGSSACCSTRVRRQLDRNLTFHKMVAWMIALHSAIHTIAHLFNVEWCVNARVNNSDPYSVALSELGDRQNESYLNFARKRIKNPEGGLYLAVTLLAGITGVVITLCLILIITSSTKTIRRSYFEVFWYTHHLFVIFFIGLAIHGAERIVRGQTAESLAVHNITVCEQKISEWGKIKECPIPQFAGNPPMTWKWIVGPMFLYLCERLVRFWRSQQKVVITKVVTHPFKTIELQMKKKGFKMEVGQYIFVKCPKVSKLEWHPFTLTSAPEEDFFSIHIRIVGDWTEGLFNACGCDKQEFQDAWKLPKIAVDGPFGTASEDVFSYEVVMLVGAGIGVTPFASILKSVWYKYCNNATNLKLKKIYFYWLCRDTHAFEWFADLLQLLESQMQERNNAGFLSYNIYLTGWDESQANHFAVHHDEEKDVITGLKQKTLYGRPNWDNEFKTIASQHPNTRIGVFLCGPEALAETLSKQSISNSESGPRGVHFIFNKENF

Row | SMILES | z-score [1] | composite z-score [2] | z-score [3] | z-score [4] | z-score [5] | z-score [6] | z-score [7] | z-score [8] | z-score [9] | z-score [10] | z-score [11] | z-score [12] | z-score [13] | z-score [14] | z-score [15] | z-score [16] | z-score [17] | z-score [18] | z-score [19] | z-score [20]
1 | CC(CCN1CCc2nc(-c3ccccc3)c(-c3ccccc3)cc2C1)=NO[C@H](C)c1cn([C@H](CO)Cc2ccccc2)nn1 | -1.52 (inactive) | 0.057 | 1.6 (inactive) | 0.147 (inactive) | 1.16 (inactive) | 0.293 (inactive) | -0.746 | -4.57 (inactive) | -0.31 (inactive) | -1.75 | 0.75 | 0.23 | 0.603 | -1.31 | 0.163 | 2.57 | -1.49 (inactive) | 1.02 | 0.428 | -0.167 (inactive)
2 | CC=CC1=C(CO)[C@H](O)[C@H]2O[C@H]2[C@@H]1O | -0.412 (inactive) | -0.106 | -0.312 (inactive) | 0.367 (inactive) | -0.242 (inactive) | 0.172 (inactive) | -0.325 | 0.623 (inactive) | -0.191 (inactive) | 0.109 | -0.37 | 0.309 | 0.366 | -0.948 | -0.671 | -0.206 | 0.00909 (inactive) | -0.225 | -0.244 | -0.337 (inactive)
3 | O=C1C[C@@H](O)[C@@H](O)[C@@H]2[C@@H]3C(=O)N(Cc4ccccc4)C(=O)[C@@H]3CC[C@H]12 | -0.675 (inactive) | -0.147 | 1.56 (inactive) | 0.586 (inactive) | 0.215 (inactive) | 0.526 (inactive) | -0.254 | 2.31 (inactive) | -0.79 (inactive) | 0.127 | -0.801 | 0.241 | 0.175 | -0.0999 | 0.549 | -0.511 | -0.919 (inactive) | 0.0436 | -0.281 | -0.673 (inactive)
4 | O=C(NN=C1C[C@@H](O)[C@@H](O)[C@@H]2[C@@H]3C(=O)N(Cc4ccccc4)C(=O)[C@@H]3CC[C@H]12)OCc1ccccc1 | -0.202 (inactive) | -0.279 | 0.464 (inactive) | -1.04 (inactive) | -0.999 (inactive) | -1.46 (inactive) | -0.276 | 1.49 (inactive) | 0.638 (inactive) | -0.0528 | 0.614 | 0.52 | -0.604 | 0.881 | -0.256 | 0.846 | 0.415 (inactive) | -0.415 | -0.427 | 0.288 (inactive)
5 | C#CCCCON=C1[C@H]2CCn3c(=O)n(Cc4cc5c(cc4Cl)OCO5)c(=O)n3[C@H]2[C@H](O)[C@@H]2O[C@H]12 | -0.248 (inactive) | -0.101 | 0.649 (inactive) | 0.581 (inactive) | 0.579 (inactive) | 0.035 (inactive) | -0.345 | -0.331 (inactive) | 0.367 (inactive) | -0.275 | 0.328 | -0.237 | 0.484 | -0.0822 | 0.644 | -0.663 | -1.1 (inactive) | -0.123 | 0.00911 | -0.188 (inactive)
6 | C=CC[C@@H]1C=C[C@H](ON=C2C[C@@H](O)[C@@H](O)[C@@H]3[C@@H]4C(=O)N(CC)C(=O)[C@@H]4CC[C@@H]23)[C@@H](CO)O1 | -0.887 (inactive) | -0.208 | -0.146 (inactive) | -1.65 (inactive) | 1.55 (inactive) | -1.74 (inactive) | 0.525 | -0.284 (inactive) | -0.621 (inactive) | -2.07 | -0.98 | 1 | 0.281 | -1.44 | -1.23 | -0.495 | 0.265 (inactive) | 0.216 | -0.354 | -0.28 (inactive)
7 | O=C1[C@H]2[C@H]3[C@H](O)[C@H](O)CC(=NO[C@@H]4O[C@H](CO)[C@@H](O)[C@H](O)[C@H]4O)[C@@H]3CC[C@H]2C(=O)N1C1CCCCC1 | 0.381 (inactive) | -0.126 | 0.785 (inactive) | 0.636 (inactive) | 1.04 (inactive) | 0.228 (inactive) | 0.322 | -0.336 (inactive) | 0.607 (inactive) | 0.573 | 0.646 | -0.235 | 0.521 | 0.547 | 0.776 | 1.09 | -0.229 (inactive) | 0.169 | -1.25 | -0.934 (inactive)
8 | CC(=O)OC[C@H]1O[C@H](CC=NOC(C)CN2CCCCc3nc(C)c(C)cc32)C=C[C@@H]1OC(C)=O (stereo not given in full) | 0.0072 (inactive) | 0.589 | 0.595 (inactive) | 0.324 (inactive) | 0.417 (inactive) | 0.246 (inactive) | -0.626 | -1.69 (inactive) | -0.695 (inactive) | -1.24 | -0.348 | -1.19 | -0.276 | 0.0965 | -1.26 | -0.681 | -1.05 (inactive) | -0.31 | -0.182 | -0.146 (inactive)
9 | COC(=O)[C@H](CCSC)NC(=O)CC=C[C@@H](C)CO | 0.193 (inactive) | -0.101 | 0.291 (inactive) | 0.317 (inactive) | -0.0396 (inactive) | -0.167 (inactive) | 0.81 | 1.58 (inactive) | -1.2 (inactive) | 0.613 | -0.493 | -0.169 | 0.0826 | -1.12 | -0.581 | 0.705 | -0.645 (inactive) | -0.545 | -1.62 | -0.812 (inactive)
